Reference: PubChem BioAssay (NCATS)
Inconclusive results are not listed. Entries that show only a call come without a potency. Activity calls are given as the source filed them. Calls come from the whole dose curve; as a rule, active = well fitted inhibition curve with a large enough effect; inconclusive = small, poorly fitted or top-dose-only effect; inactive = flat fitted curve, though single readings scatter.

Target: Lysine-specific demethylase 5B (Homo sapiens) (UniProt Q9UGL1)
Experiment: Optimization screen for KDM5B Histone Demethylases FDH coupled qHTS against the LOPAC library (AID 1347166)
Settings: KDM5B demethylation, FDH-coupled NADH fluorescence (FDH is formaldehyde dehydrogenase); series mostly up to 57.5 µM
Outline: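 KDM5BDeltaAP (200nM final) in 50mM HEPES pH 7.5, 0.01% Tween-20 was preincubated with compound for 10 min at room temperature. A substrate mix of 12.5uM H3K4Me3, 25uM a-ketoglutarate, ascorbate, Fe2+, NAD+ and formaldehyde dehydrogenase was then added. NADH fluorescence (340/450 nm) was read initially and after 30 min.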
Potency is the fitted concentration of half-maximal effect.

Sequence of Lysine-specific demethylase 5B (Homo sapiens) (Q9UGL1 whole entry, looked up): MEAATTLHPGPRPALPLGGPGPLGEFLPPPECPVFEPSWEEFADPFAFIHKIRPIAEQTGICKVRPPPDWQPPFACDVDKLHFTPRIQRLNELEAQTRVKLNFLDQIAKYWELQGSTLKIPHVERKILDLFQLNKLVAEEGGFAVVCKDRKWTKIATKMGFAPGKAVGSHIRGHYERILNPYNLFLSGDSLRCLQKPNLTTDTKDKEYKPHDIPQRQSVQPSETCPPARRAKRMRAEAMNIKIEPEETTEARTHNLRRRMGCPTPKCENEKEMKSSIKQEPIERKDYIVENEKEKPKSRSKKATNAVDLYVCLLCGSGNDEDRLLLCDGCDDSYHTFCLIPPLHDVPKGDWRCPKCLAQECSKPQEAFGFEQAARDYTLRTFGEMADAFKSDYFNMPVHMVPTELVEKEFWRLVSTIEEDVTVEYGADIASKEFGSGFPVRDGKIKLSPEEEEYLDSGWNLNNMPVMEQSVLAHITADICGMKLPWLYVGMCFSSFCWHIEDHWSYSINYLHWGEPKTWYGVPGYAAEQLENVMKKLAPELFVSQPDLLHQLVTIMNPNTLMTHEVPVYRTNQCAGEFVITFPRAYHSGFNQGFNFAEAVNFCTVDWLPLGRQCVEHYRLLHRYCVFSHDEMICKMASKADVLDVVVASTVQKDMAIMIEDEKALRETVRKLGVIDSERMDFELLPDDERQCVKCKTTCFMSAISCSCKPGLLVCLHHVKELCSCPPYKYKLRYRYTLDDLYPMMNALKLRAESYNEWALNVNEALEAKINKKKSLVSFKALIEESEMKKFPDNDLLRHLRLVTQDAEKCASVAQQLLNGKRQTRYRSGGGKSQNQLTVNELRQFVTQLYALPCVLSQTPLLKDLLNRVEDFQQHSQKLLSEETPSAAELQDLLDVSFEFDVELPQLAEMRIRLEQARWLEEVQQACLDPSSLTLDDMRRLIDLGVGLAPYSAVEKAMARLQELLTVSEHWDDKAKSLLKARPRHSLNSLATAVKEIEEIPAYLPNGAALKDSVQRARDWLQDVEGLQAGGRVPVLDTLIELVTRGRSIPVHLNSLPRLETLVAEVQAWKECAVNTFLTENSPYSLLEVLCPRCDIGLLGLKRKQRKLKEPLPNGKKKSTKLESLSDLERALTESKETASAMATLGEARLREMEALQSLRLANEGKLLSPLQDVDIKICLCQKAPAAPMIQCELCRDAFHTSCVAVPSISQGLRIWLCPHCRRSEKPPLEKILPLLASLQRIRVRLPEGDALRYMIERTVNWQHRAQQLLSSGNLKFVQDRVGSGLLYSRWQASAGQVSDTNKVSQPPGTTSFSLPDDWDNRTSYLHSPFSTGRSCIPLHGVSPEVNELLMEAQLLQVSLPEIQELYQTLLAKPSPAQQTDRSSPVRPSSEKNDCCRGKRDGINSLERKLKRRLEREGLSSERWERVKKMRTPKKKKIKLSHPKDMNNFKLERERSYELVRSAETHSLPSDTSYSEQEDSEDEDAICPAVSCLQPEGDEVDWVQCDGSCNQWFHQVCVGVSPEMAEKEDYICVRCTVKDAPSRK

Row | Compound | Potency
1 | C[C@@H]1O[C@H](C[N+](C)(C)C)CS1 | inactive
2 | NC(=O)c1ccc(OCC(O)CN2CC=C(c3ccc(F)cc3)CC2)cc1 (stereo not given) | inactive
3 | NCCc1ccc(S(=O)(=O)F)cc1 | inactive
4 | C=CCN(C1=NCCN1)c1c(Cl)cccc1Cl | inactive
5 | CCCN(CCC)[C@H]1CCc2c(F)ccc(O)c2C1 | inactive
6 | CCOC(=O)c1ncn2c1[C@@H]1CCCN1C(=O)c1cc(OC)ccc1-2 | inactive
7 | NC(=O)COc1c(F)cc(SCCNS(=O)(=O)c2ccccc2)cc1F | inactive
8 | CC1(C(=O)O)C2CCC(O2)C1(C)C(=O)O (stereo not given) | inactive
9 | CC12NC(Cc3ccccc31)c1ccccc12 (stereo not given) | inactive
10 | CN1CC[C@@]2(C)c3cc(O)ccc3N(C)C12 (stereo not given in full) | 2.51 µM (active)
11 | NC(CCCCCP(=O)(O)O)C(=O)O (stereo not given) | inactive
12 | Clc1cc(I)cc(Cl)c1NC1=NCCN1 | inactive
13 | CCN(CCCl)Cc1ccccc1Br | inactive
14 | COc1ccc2c(c1)C13CCCCC1C(C2)N(C)CC3 (stereo not given) | inactive
15 | C[C@H](N)Cc1cccc(C(F)(F)F)c1 | inactive
16 | N=C(N)c1ccc(CS(=O)(=O)F)cc1 | inactive
17 | C=CCN1CCC23c4c5ccc(O)c4O[C@H]2C(=O)CC[C@@]3(O)C1C5 (stereo not given in full) | inactive
18 | Ic1ccccc1CNC1C2CCN(CC2)C1C(c1ccccc1)c1ccccc1 (stereo not given) | inactive

Row | Compound | Potency
19 | CCCCCCC(C)(C)c1ccc([C@@H]2C[C@H](O)CC[C@H]2CCCO)c(O)c1 | inactive
20 | CCCN1CC[C@@H]2c3cc(O)ccc3CC[C@@H]21 | inactive
21 | OCc1cnc[nH]1 | inactive
22 | C[C@H](Cc1ccc2c(c1)OC(C(=O)O)(C(=O)O)O2)NC[C@H](O)c1cccc(Cl)c1 | inactive
23 | C#CCN[C@H](C)Cc1ccccc1 | inactive
24 | N#CCCN | inactive
25 | CCCn1c(=O)c2[nH]c(C3CCCC3)nc2n(CCCOC(=O)c2ccc(S(=O)(=O)F)cc2)c1=O | inactive
26 | CC(C)(C)c1o[nH]c(=O)c1CC(N)C(=O)O (stereo not given) | inactive
27 | C[C@@H]1[C@@H]2Cc3ccc(O)cc3[C@@]1(C)CCN2CC1CC1 | inactive
28 | Cc1cc([C@@H]2CCCN2C)on1 | inactive
29 | NCCCP(=O)(O)O | inactive
30 | CCN1C[C@@]2(COC)C3[C@@H](OC)C4[C@@H]1C3([C@@H]1C[C@]3(O)[C@H](OC(=O)c5ccccc5)[C@@H]1[C@]4(OC(C)=O)[C@@H](O)[C@@H]3OC)[C@H](OC)C[C@H]2O | inactive
31 | CC(C)NP(=O)(NC(C)C)OP(=O)(NC(C)C)NC(C)C | inactive
32 | CCCC[N+]1(C)C2CC(OC(=O)[C@H](CO)c3ccccc3)CC1C1OC12 (stereo not given in full) | inactive
33 | C=CCN1CC[C@]23c4c5ccc(O)c4O[C@@H]2/C(=N/N=C2\CC[C@@]4(O)C6Cc7ccc(O)c8c7[C@@]4(CCN6CC=C)[C@@H]2O8)CC[C@@]3(O)C1C5 | inactive
34 | CCCn1c(C)c(C(=O)c2ccc3ccccc3c2)c2ccccc21 | inactive
35 | C[N+]1(C)C2CCC1CC(OC(=O)c1c[nH]c3ccccc13)C2 (stereo not given) | inactive
